Results reported in PubChem BioAssay.
Activity calls are given as the source filed them. Unless noted, the rule behind the calls is not given here.

Columns and labels:
[1] = compounds binding Alexa647 anti-His antibody – biochemical, small-molecule microarray, 635 nm fluorescence, artefact control for SMM control protein annotation, primary screen (AID 1128); details: higher = more signal;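 note: score merges feature fluorescence with signal-to-noise for each printed compound spot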
[2] = system: Human papillomavirus type 1a E7 protein (residues 1-88); test: HPV1a E7 small-molecule binders, primary screen, biochemical, small-molecule microarray, residues 1-88, 635 nm (AID 1129); details: small-molecule microarray binding, fluorescence 635 nm; higher = more signal
[3] = target: Focal adhesion kinase 1 (Homo sapiens) (UniProt Q05397); test: PTK2 protein binding on printed compound slides – biochemical, small-molecule microarray, 635/667 nm fluorescence, BSA, DTT, primary screen (AID 1130); details: 635 nm fluorescence, higher = more signal;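 note: composite of spot emission at 667 nm and signal to noise over triplicate slides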
Focal adhesion kinase 1 (Homo sapiens), sequence (Q05397 whole entry, looked up): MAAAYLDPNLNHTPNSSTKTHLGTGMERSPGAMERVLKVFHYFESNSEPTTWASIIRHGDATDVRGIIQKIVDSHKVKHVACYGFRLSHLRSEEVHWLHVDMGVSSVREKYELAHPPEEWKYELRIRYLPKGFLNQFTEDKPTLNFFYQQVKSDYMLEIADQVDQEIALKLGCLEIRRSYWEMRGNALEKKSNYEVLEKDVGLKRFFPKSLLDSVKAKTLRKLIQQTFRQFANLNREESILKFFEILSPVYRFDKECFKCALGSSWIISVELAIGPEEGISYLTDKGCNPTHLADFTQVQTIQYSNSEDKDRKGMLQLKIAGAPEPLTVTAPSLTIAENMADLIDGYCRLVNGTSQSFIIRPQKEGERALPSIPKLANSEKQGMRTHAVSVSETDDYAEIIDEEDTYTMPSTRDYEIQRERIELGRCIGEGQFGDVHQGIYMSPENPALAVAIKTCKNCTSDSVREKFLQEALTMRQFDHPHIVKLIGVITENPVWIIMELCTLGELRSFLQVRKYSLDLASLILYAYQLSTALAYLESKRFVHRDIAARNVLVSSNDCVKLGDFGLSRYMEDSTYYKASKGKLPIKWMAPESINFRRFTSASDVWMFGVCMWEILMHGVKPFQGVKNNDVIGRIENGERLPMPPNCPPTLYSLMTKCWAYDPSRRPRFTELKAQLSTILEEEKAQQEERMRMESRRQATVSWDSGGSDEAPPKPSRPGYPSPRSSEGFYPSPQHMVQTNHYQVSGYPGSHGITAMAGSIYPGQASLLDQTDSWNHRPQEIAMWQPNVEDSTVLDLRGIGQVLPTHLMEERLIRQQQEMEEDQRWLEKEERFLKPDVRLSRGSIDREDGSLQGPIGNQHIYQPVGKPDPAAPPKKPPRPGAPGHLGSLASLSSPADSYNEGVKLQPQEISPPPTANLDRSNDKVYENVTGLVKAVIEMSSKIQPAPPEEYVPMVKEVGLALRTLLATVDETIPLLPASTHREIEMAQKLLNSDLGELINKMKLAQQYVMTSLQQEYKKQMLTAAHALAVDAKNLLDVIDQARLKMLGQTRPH

[4] = system: Fibrinogen (Alexa647-labelled); test: Alexa647-fibrinogen binding to printed small molecules – biochemical, small-molecule microarray, 635/667 nm fluorescence, artefact control for SMM control-protein annotation, profiling panel (AID 1131); details: fibrinogen-A647 binding fluorescence, higher = more signal;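 note: z-score merges 667 nm fluorescence with per-spot signal-to-noise over triplicate slides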
[5] = target: Follistatin (Homo sapiens) (UniProt P19883); test: FST protein binding to printed compounds – biochemical, small-molecule microarray, 635/667 nm fluorescence, primary screen (AID 1132); details: 635 nm fluorescence, higher = more signal
Follistatin (Homo sapiens), sequence (P19883 whole entry, looked up): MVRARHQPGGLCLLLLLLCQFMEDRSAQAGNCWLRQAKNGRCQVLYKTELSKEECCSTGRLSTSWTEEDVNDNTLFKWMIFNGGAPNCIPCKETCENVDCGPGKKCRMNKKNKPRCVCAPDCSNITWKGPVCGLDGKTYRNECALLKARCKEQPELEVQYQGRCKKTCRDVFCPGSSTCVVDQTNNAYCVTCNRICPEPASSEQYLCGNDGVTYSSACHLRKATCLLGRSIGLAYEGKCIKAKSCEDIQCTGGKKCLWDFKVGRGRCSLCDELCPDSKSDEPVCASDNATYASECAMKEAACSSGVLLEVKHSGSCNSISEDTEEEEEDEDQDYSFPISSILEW

[6] = target: Fibroblast growth factor 2 (Homo sapiens) (UniProt P09038); test: basic fibroblast growth factor binding to printed compounds – biochemical, small-molecule microarray, 635/667 nm fluorescence, primary screen (AID 1133); details: FGF2, fluorescence 635/667, higher = more signal
Fibroblast growth factor 2 (Homo sapiens), sequence (P09038 whole entry, looked up): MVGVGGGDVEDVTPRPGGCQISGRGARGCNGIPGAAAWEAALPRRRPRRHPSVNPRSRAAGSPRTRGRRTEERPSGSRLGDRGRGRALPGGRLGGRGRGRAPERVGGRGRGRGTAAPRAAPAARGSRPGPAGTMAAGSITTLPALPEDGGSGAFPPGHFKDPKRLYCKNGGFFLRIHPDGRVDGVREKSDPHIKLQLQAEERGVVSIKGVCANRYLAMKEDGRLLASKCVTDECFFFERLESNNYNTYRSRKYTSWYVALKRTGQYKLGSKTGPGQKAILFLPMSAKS

[7] = JC-1 mitochondrial potential readout, lung cancer cells – cell-based, A549, JC-1 fluorescence, basal, 24 h, 100 nL, profiling panel (AID 1138); details: higher = more signal;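 note: A549 lung adenocarcinoma cells under basal conditions with no added stimulus; test concentration not given here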
Lefty1 = Lefty1 protein binding to printed compounds – biochemical, small-molecule microarray, 635/667 nm fluorescence, primary screen (AID 1139); details: fluorescence 635/667, higher = more signal
[8] = system: wheat germ agglutinin (Triticum aestivum), Alexa647-labelled; test: Alexa647-WGA lectin binding to printed small molecules – biochemical, small-molecule microarray, 635/667 nm fluorescence, artefact control for SMM control-protein annotation, profiling panel (AID 1140); details: WGA-A647 binding, 635 nm fluorescence, higher = more signal;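 note: score merges 667 nm feature emission with signal to noise over triplicate slides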
[9] = target: Luciferin 4-monooxygenase (Photinus pyralis) (UniProt P08659); test: inhibition of purified Photinus pyralis luciferase – biochemical, luminescence, purified enzyme, 2006 set, primary screen (AID 1141); details: purified firefly luciferase, SteadyGlo luminescence, 30 min; higher = more signal, called active from +8 up or from −8 down;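 note: cell-free assay with purified firefly luciferase at 100 ng per well in PBS; test concentration not given here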
Luciferin 4-monooxygenase (Photinus pyralis), sequence (P08659 whole entry, looked up): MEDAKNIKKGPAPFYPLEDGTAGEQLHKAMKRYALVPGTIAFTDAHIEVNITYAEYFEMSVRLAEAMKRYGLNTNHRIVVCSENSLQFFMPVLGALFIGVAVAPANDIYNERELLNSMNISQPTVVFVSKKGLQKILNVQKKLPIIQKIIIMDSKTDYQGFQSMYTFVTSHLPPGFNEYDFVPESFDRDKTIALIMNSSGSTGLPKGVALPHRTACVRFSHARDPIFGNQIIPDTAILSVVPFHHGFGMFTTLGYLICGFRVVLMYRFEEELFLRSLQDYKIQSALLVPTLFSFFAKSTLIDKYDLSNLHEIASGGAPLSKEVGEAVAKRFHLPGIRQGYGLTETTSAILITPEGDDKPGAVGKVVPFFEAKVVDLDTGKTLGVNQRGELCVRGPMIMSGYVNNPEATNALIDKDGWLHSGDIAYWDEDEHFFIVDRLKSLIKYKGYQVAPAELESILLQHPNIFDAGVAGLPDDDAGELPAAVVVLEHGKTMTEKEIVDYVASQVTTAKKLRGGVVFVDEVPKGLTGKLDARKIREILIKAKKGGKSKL

[10] = system: Wnt5a (protein binding on small-molecule microarray); test: small molecules binding Wnt5a protein – biophysical, small-molecule microarray, 635/667 nm fluorescence, primary screen (AID 1142); details: 635 nm fluorescence, higher = more signal;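 note: fluorescence read at 667 nm with signal to noise per printed feature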
[11] = ATP-based viability of Huh7 replicon cells – cell-based, CellTiter-Glo luminescence, basal, 48 h, cytotoxicity control for HCV replication inhibitor project, primary screen (AID 1143); details: higher = more signal, called active from +8 up or from −8 down;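 note: Huh7 hepatoma cells carrying a hepatitis C replication reporter with no stimulus; test concentration not given here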
[12] = Pseudomonas biofilm growth suppression – PAO1 strain, BacTiter-Glo luminescence, LB-PBS, primary screen (AID 1144); details: P. aeruginosa PAO1 biofilm, 12 h, higher = more signal
[13] = basal CRE-LacZ reporter activity in PC12 – cell-based, unstimulated, primary screen (AID 1145); details: no forskolin, luminescence, 4.5 h, higher = more signal, called active from +8 up or from −8 down
[14] = forskolin-driven CRE-LacZ activity in PC12 – cell-based, CRE-LacZ reporter, forskolin-stimulated, primary screen (AID 1146); details: luminescence, 4.5 h, higher = more signal, called active from +8 up or from −8 down;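 note: PC12 cells with 6xCRE LacZ reporter stimulated by forskolin 10 µM; beta-galactosidase reporter signal reflecting CREB driven transcription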
[15] = target: Streptavidin (Streptomyces avidinii) (UniProt P22629); test: compounds binding control protein streptavidin – biophysical, small-molecule microarray, 635/667 nm fluorescence, artefact control for SMM compound annotation, primary screen (AID 1147); details: higher = more signal;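 note: signal reflects streptavidin binding to arrayed compounds as a control protein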
Streptavidin (Streptomyces avidinii), sequence (P22629 whole entry, looked up): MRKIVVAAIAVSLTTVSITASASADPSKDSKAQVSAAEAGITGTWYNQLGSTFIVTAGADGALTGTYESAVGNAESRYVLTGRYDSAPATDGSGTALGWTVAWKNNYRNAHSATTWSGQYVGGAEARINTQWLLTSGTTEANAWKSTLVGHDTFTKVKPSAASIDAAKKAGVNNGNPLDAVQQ

[16] = probe aInhba binding on compound microarray – biochemical, small-molecule microarray, 635/667 nm fluorescence, primary screen (AID 1148); details: higher = more signal;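 note: score merges 667nm spot fluorescence with signal-to-noise for antibody binding to printed compounds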
Torsin-1A (Homo sapiens) [17] = target: Torsin-1A (Homo sapiens) (UniProt O14656); test: TOR1A wild-type binding on microarray – cell lysate, small-molecule microarray, lysate, 635/667 nm, primary screen (AID 1149); details: COS7 hTOR1A-WT lysate, 635 nm fluorescence, higher = more signal
Torsin-1A (Homo sapiens), sequence (O14656 whole entry, looked up): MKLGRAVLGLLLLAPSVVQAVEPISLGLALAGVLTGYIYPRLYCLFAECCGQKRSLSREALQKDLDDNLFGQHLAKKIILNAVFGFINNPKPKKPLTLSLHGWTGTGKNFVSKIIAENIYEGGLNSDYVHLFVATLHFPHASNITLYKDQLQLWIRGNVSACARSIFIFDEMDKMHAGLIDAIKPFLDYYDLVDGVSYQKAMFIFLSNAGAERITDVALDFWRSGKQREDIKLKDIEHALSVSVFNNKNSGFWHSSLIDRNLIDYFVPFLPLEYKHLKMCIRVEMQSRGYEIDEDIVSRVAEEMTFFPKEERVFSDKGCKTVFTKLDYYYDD

Torsin-1A (Homo sapiens) [18] = target: Torsin-1A (Homo sapiens) (UniProt O14656); test: torsin A mutant lysate binding on microarrays – cell lysate, small-molecule microarray, COS7 lysate, 635/667 nm fluorescence, primary screen (AID 1150); details: COS7 hTOR1A mutant lysate, 635 nm fluorescence, higher = more signal;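 note: score pools 667 nm emission and signal to noise measuring lysate protein binding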
[19] = system: Sonic hedgehog protein (Shh); test: Sonic hedgehog microarray binding compounds – biochemical, small-molecule microarray, 635/667 nm fluorescence, primary screen (AID 1151); details: 635 nm fluorescence, higher = more signal;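 note: Shh protein binding to compounds spotted on small-molecule microarray slides; score combines spot fluorescence intensity with signal-to-noise across triplicate slides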

Row | Compound | composite z-score [1] | composite z-score [2] | composite z-score [3] | composite z-score [4] | composite z-score [5] | composite z-score [6] | z-score [7] | composite z-score (Lefty1) | composite z-score [8] | z-score [9] | composite z-score [10] | z-score [11] | z-score [12] | z-score [13] | z-score [14] | composite z-score [15] | composite z-score [16] | composite z-score (Torsin-1A (Homo sapiens) [17]) | composite z-score (Torsin-1A (Homo sapiens) [18]) | composite z-score [19]
1 | CCCC[C@H]1OB(O)C[C@H]2C1=C(COc1ccccc1)C[C@H]1C(=O)N(C)C(=O)[C@H]12 | -0.0391 | 0.0417 | -0.281 | -0.0052 | 1.24 | 0.473 | 0.284 | 0.576 | 0.0686 | -0.718 (inactive) | 0.195 | -0.348 (inactive) | 1.04 (inactive) | 1.77 (inactive) | 0.899 (inactive) | -0.385 | -0.0933 | -0.212 | 0.138 | 0.853
2 | COCCOC(=O)N1C(=O)[C@@]2(c3cc(C#CCCO)ccc31)[C@H](C(=O)Nc1nc3ccccc3s1)[C@H]1C(=O)O[C@H](c3ccccc3)[C@H](c3ccccc3)N1[C@@H]2c1ccc(OCCO)cc1 | 0.738 | 0.957 | 0.128 | 0.944 | 1.27 | 1.65 | -2.4 | 1.26 | 0.482 | -2.56 (inactive) | 0.281 | -0.224 (inactive) | -1.05 (inactive) | -1.14 (inactive) | -0.432 (inactive) | 1.06 | 0.138 | 0.367 | 1.42 | 1.56
3 | C=CCC(OC(C)=O)[C@@H]1[C@@H](N(Cc2cccc3ccccc23)C(=O)c2ccc(-c3ccccc3)cc2)c2cc(OCCCO)ccc2N1C(=O)Cc1ccc(OC)cc1 (stereo not given in full) | 0.364 | -0.128 | 0.179 | 0.603 | 0.652 | -0.0199 | 1.06 | 0.246 | 0.281 | 0.912 (inactive) | 0.36 | -0.454 (inactive) | -0.266 (inactive) | -0.491 (inactive) | 0.117 (inactive) | 0.311 | 0.0018 | 0.0276 | -0.265 | 0.179
4 | CCc1oc(CC[C@@H](CO)NC(=O)NCCn2cc(C3(O)CCCCC3)nn2)c(C(=O)OC)c1C(=O)OC | 2.48 | 0.687 | -0.353 | 0.685 | 1.28 | 1.13 | -0.0225 | 1.63 | 0.074 | 0.654 (inactive) | 0.209 | -0.186 (inactive) | 0.73 (inactive) | 1.01 (inactive) | 1.01 (inactive) | -0.0709 | 0.174 | 1.31 | 1.11 | 2.09
5 | CCCC#C[Si](O[C@H](CC)c1cn([C@H](CO)Cc2ccccc2)nn1)(C(C)C)C(C)C | 0.236 | 0.842 | 0.249 | 0.892 | 0.963 | 0.344 | 0.175 | 0.41 | 0.0686 | -0.453 (inactive) | 0.998 | -0.727 (inactive) | -0.259 (inactive) | -0.388 (inactive) | -0.0711 (inactive) | 0.949 | -0.128 | 0.402 | 0.511 | 0.482
6 | CCCC=C(CCC)[C@@H](NC(=O)Oc1ccc(F)cc1)c1ccc(C(=O)OC)cc1 | 0.421 | 1.15 | 0.401 | 0.906 | 0.746 | -0.161 | 2.89 | -0.186 | 1.09 | 0.516 (inactive) | 0.0931 | -3.08 (inactive) | -0.135 (inactive) | 0.194 (inactive) | 1.43 (inactive) | 1.55 | 0.329 | -0.0302 | 0.262 | -0.69
7 | O=C1OCC=C[C@H]2OC34C=CCN(c5ccc6ccccc6c5)C(=O)[C@H]3N(CCCCCCO)C(=O)[C@@H]4[C@@H]12 (stereo not given in full) | 2.67 | -0.593 | 0.806 | -0.9 | -1.18 | -0.595 | 1.16 | -0.732 | -0.434 | -0.875 (inactive) | -0.565 | 0.165 (inactive) | 3.31 (inactive) | 0.471 (inactive) | -0.0042 (inactive) | -0.719 | -0.018 | 1.62 | -1.69 | -0.749
8 | COc1ccc(CCNC(=O)[C@@H]2c3ccccc3C(=O)N(C3Cc4ccccc4C3)[C@H]2c2ccc(CO)cc2)cc1 | 1.12 | 0.655 | 1.02 | 0.92 | 0.25 | 0.0201 | 0.997 | -0.0376 | 0.645 | 0.672 (inactive) | -0.062 | -0.221 (inactive) | -0.17 (inactive) | -0.0888 (inactive) | -1.01 (inactive) | -0.217 | -0.0448 | 0.0114 | 0.067 | 0.13
9 | Cc1ccc(S[C@]2(C(=O)NCC(C)C)CC(=O)N(Cc3cc(C(F)(F)F)cc(C(F)(F)F)c3)[C@@H]2c2ccc(CO)cc2I)cc1 | -0.316 | -1.08 | -0.55 | -0.819 | -1.59 | -1.1 | -0.553 | -2.21 | -0.192 | 0.328 (inactive) | -0.0088 | -1.19 (inactive) | -0.486 (inactive) | 0.441 (inactive) | 0.845 (inactive) | -0.634 | 0.0173 | -1.72 | -0.913 | -1.05
10 | C#CCN(CC1=CCCCC1)[C@H](c1ccccc1Br)[C@@H](O)Cc1ccccc1 | 0.646 | -0.0173 | 1.98 | -0.671 | -0.688 | -1.05 | -1.27 | -0.955 | 0.665 | -0.688 (inactive) | -0.0365 | -1.5 (inactive) | 0.0281 (inactive) | 2.21 (inactive) | 0.219 (inactive) | -0.949 | -0.159 | 1.07 | 0.962 | -0.515
